Rows were chosen to be rich in hits. Some 1.9% of all compounds tested hit in one or more screens of this group.
MsrA inhibitor: inhibitors of bovine MsrA. inhibition, % at 15.5 µM. hit rate 0.75% among 360,000. purified bovine MsrA, absorbance read-out; in the data active = inhibition above about 4.5%;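 note: 0% = vehicle wells with enzyme and 100% = reference inhibitor wells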
MsrA act: activates bovine MsrA enzyme; hit rate 0.3% among 360,000; activation, % at 10.6 µM; purified bovine MsrA, absorbance read-out; in the data active = activation above about 7.5%;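 note: 0% = vehicle and 100% = reference activator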
PLC-gamma1 inh: PLC-gamma1 (human) inhibition, primary screen | P19174 | purified PLC-gamma1, fluorogenic substrate, fluorescence | inhibition, % at 12.2 µM | hit rate 0.84% among 370,000 | AID 720700; in the data active = inhibition above about 9.5%
Target sequence (P19174 whole entry, looked up): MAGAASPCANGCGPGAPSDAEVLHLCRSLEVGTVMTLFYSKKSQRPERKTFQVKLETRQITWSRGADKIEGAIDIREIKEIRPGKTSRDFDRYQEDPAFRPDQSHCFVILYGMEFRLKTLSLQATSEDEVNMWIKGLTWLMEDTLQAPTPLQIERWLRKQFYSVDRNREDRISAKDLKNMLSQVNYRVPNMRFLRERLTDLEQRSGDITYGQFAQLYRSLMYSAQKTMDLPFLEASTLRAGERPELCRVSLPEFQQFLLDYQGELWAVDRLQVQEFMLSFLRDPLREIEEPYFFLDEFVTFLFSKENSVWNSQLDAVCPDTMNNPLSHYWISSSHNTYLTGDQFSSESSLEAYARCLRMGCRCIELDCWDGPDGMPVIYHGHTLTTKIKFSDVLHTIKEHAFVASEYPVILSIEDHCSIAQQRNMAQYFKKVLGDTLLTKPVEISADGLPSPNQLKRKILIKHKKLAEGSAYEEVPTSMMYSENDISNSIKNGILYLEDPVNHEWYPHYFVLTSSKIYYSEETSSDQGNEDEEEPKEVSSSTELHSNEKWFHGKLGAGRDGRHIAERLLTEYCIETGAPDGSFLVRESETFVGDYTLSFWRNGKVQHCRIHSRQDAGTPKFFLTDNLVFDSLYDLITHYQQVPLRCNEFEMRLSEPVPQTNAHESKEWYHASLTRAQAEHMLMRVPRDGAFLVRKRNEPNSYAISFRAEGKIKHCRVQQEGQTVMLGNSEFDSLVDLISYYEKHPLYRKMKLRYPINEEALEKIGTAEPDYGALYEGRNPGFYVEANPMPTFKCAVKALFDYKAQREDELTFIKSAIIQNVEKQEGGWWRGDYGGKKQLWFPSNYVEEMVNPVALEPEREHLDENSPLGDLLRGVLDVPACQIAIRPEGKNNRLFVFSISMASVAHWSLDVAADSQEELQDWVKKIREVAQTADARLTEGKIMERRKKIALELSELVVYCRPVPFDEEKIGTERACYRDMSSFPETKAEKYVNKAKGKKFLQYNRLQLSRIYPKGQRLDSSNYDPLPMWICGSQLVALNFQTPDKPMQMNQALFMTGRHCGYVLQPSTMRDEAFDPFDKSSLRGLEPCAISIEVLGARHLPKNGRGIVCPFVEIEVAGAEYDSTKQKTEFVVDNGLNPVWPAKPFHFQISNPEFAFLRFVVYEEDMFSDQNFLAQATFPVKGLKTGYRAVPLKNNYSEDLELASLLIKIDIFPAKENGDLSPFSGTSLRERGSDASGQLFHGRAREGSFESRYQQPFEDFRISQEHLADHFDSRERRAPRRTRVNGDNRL
PLC-beta3 inh: PLC-beta3 (human) inhibition, primary screen; hit rate 0.18% among 370,000; Q01970; Purified PLC-beta3, fluorogenic substrate, fluorescence; inhibition, % at 12.2 µM;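 note: 0% = median of compound wells on plate and 100% = full blocker control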
PLCgamma1 ctr: PLC-gamma1 inhibition, counter-screen for PLC-beta3 hits; shares compounds with PLC-gamma1 inh; purified PLC-gamma1, fluorogenic substrate, fluorescence; inhibition, % at 12.3 µM; hit rate 3.1% among 3,300; AID 743258; in the data active = inhibition above about 9.5%
PLCbeta3 conf: human PLC-beta3 inhibition, confirmation; shares compounds with PLC-gamma1 inh; purified PLC-beta3, fluorogenic substrate fluorescence; inhibition, % at 12.3 µM; hit rate 1% among 3,300; AID 743261
An asterisk follows results filed as active. Cut-off read from the data, not from the text of the source, unless noted: active = inhibition above about 11%; inactive = the rest.

For OCc1nc2ccccc2n1Cc1ccc(Cl)cc1 the results were MsrA inhibitor 1.4, MsrA act -0.8, PLC-gamma1 inh 10.2*, PLC-beta3 inh 1.4, PLCgamma1 ctr -10.2 and PLCbeta3 conf -4.7.
COc1ccc(/C=N/Nc2cc(C)nc3ccccc23)cc1 was read as MsrA inhibitor 0.4, MsrA act -5.9, PLC-gamma1 inh -205.9 and PLC-beta3 inh -198.2.
For Cn1nc(C(C)(C)C)cc1C(=O)NCC1CCN(C(=O)C(=O)c2cc3ccccc3o2)CC1 the results were MsrA inhibitor 1.3, PLC-gamma1 inh 0.5 and PLC-beta3 inh -0.9.
`COc1ccc(CNC(=O)c2sc(=O)n(Cc3ccc(C)cc3)c2C)cc1` gave MsrA inhibitor -0.5, MsrA act -3.7, PLC-gamma1 inh 1.2 and PLC-beta3 inh 2.9.
For CCOC(=O)[C@]12CCCC=C1N(CCCOC)C(=O)[C@@H]2CC(=O)NCCc1ccccc1OC the results were PLC-gamma1 inh 5.9 and PLC-beta3 inh 0.0.
Nc1[nH]c(C(=O)c2ccc(Br)cc2)c(-c2ccccn2)c1C(=O)NCCc1c[nH]c2ccccc12 was read as MsrA inhibitor 0.6, PLC-gamma1 inh -3.7 and PLC-beta3 inh -13.3.
CC(=O)Nc1ccc(NC(=O)C2CCCN(C(=O)c3ccc(Cl)cc3)C2)cc1 (stereo unspecified) was read as MsrA inhibitor 0.3, MsrA act -3.1, PLC-gamma1 inh 12.0*, PLC-beta3 inh 6.3, PLCgamma1 ctr -2.0 and PLCbeta3 conf 0.0.
Screening COC(=O)C1=C(C)N(Cc2ccc(C(F)(F)F)cc2)C(=NCc2ccc(OC)cc2)NC1c1ccccc1C(F)(F)F (stereo unspecified) returned MsrA inhibitor -2.2, PLC-gamma1 inh 9.9*, PLC-beta3 inh 3.7, PLCgamma1 ctr -4.7 and PLCbeta3 conf -5.2.
`CCN(CC)C(=O)c1[nH]cnc1C(=O)N[C@@H](C)c1ccccc1` gave MsrA inhibitor 0.3, MsrA act -0.7, PLC-gamma1 inh 7.7 and PLC-beta3 inh 8.3.
For NC(=O)CN(c1ccccc1)C1SC(=O)N(Cc2ccccc2)C1=O (stereo unspecified) the results were MsrA inhibitor -0.9, MsrA act -5.4, PLC-gamma1 inh -0.4 and PLC-beta3 inh 2.0.
Screening CCC(C)Nc1nc2c(c(=O)[nH]c(=O)n2C)n1CCCc1ccccc1 (stereo unspecified) returned MsrA inhibitor -1.2, MsrA act -2.1, PLC-gamma1 inh 10.2*, PLC-beta3 inh -4.3, PLCgamma1 ctr -5.8 and PLCbeta3 conf -2.6.
Screening Cc1ccccc1C(=O)NC1CCCCN(Cc2ccc(Cl)cc2)C1=O (stereo unspecified) returned PLC-gamma1 inh 0.3 and PLC-beta3 inh -0.1.
For Cc1ccc(C(C)C)cc1S(=O)(=O)NCc1cccnc1 the results were MsrA inhibitor 0.2, MsrA act -1.9, PLC-gamma1 inh 9.9*, PLC-beta3 inh 3.3, PLCgamma1 ctr -5.9 and PLCbeta3 conf -3.6.
`O=C(NCc1ccccc1Cl)c1ccc(CS(=O)Cc2ccc(Cl)cc2)o1` (stereo unspecified) gave MsrA inhibitor 1.3, MsrA act -2.4, PLC-gamma1 inh 9.5*, PLC-beta3 inh -4.9, PLCgamma1 ctr 2.0 and PLCbeta3 conf 6.9.
For COC(=O)[C@H](CC(C)C)NC(=O)Nc1ccc2c(c1)OCCO2 the results were MsrA inhibitor 1.6, MsrA act -2.4, PLC-gamma1 inh 12.3*, PLC-beta3 inh 8.7, PLCgamma1 ctr -5.1 and PLCbeta3 conf -2.8.
Cc1ccc(C(=O)Cn2c(C(=O)OCCO)cc3ccccc32)cc1 was read as MsrA inhibitor 1.6, MsrA act -1.3, PLC-gamma1 inh 10.7*, PLC-beta3 inh -2.0, PLCgamma1 ctr -8.9 and PLCbeta3 conf -6.2.
CSc1nc(N)c(C(=O)NC2CCCCC2)s1 was read as MsrA inhibitor 3.0, MsrA act -9.1, PLC-gamma1 inh 12.4*, PLC-beta3 inh -3.0, PLCgamma1 ctr 9.6* and PLCbeta3 conf 5.0.
Screening COc1ccc(CCNC(=O)Cn2nc(-c3ccccc3)ccc2=O)cc1 returned PLC-gamma1 inh 0.0 and PLC-beta3 inh 3.7.
For O=C(c1ccco1)N(CC1CCCO1)c1nc(-c2ccccc2)cs1 (stereo unspecified) the results were MsrA inhibitor -0.7, MsrA act -4.8, PLC-gamma1 inh -1.4 and PLC-beta3 inh -5.2.
For Cc1ccccc1Cn1cc(COC(=O)NCCc2c[nH]c3ccccc23)nn1 the results were PLC-gamma1 inh -0.3 and PLC-beta3 inh 3.4.
Cc1nc2sccn2c(=O)c1S(=O)(=O)Nc1ccc(N2CCN(C(=O)C(C)C)CC2)cc1 was read as MsrA inhibitor 3.2, MsrA act -8.3, PLC-gamma1 inh 12.2*, PLC-beta3 inh 5.7, PLCgamma1 ctr -4.7 and PLCbeta3 conf -0.4.
O=C(c1ccc([N+](=O)[O-])cc1)N1CCOC12CCN(c1ncc(C(F)(F)F)cc1Cl)CC2 was read as MsrA inhibitor 1.4, MsrA act 0.6, PLC-gamma1 inh 11.0*, PLC-beta3 inh 9.3, PLCgamma1 ctr 2.8 and PLCbeta3 conf 0.8.
For CC(C)(C)NC(=O)C[C@H]1C[C@H](C(=O)N2CCCCC2)[C@@]2(CCc3ccccc3)c3[nH]c4ccc(Cl)cc4c3CCN2C1=O the results were MsrA inhibitor 0.9, MsrA act -3.0, PLC-gamma1 inh 11.2*, PLC-beta3 inh 11.2*, PLCgamma1 ctr -4.6 and PLCbeta3 conf -1.0.
Screening CCN(C(=S)Nc1cccc2ccccc12)c1ccccc1 returned MsrA inhibitor 0.0, MsrA act -8.7, PLC-gamma1 inh -38.9 and PLC-beta3 inh -46.7.
CC(C)[C@@H]1CC[C@@H](C)C[C@H]1OC(=O)C[n+]1cc(-c2ccc(Cl)cc2)n2c1CCCCC2 was read as MsrA inhibitor -0.4, MsrA act 0.3, PLC-gamma1 inh 11.5*, PLC-beta3 inh -3.2, PLCgamma1 ctr 1.4 and PLCbeta3 conf -1.8.
`O=S1(=O)CCN(Cc2ccc(Cl)cc2)CC1` gave MsrA inhibitor 0.9, MsrA act -2.7, PLC-gamma1 inh 14.2*, PLC-beta3 inh 10.3, PLCgamma1 ctr -7.9 and PLCbeta3 conf -3.2.
Screening O=[N+]([O-])c1cccc(-c2nnc(-c3ccccc3)o2)c1 returned MsrA inhibitor 0.0, MsrA act -0.2, PLC-gamma1 inh 5.1 and PLC-beta3 inh 5.8.
`CC(=O)Nc1cccc(C(=O)OC(C)C(=O)NCc2ccc3c(c2)OCO3)c1` (stereo unspecified) gave MsrA inhibitor -0.5, MsrA act -2.0, PLC-gamma1 inh 9.9*, PLC-beta3 inh -8.1, PLCgamma1 ctr 4.4 and PLCbeta3 conf 5.9.
`C=CCN1C(=O)c2n[nH]c(C(C)C)c2C1c1ccc2c(c1)OCO2` (stereo unspecified) gave MsrA inhibitor 0.2, PLC-gamma1 inh 0.9 and PLC-beta3 inh 1.2.
Screening CN(C)S(=O)(=O)c1ccc(C(=O)N2CCCC2c2nc3ccccc3s2)cc1 (stereo unspecified) returned MsrA inhibitor 0.9, MsrA act 2.7, PLC-gamma1 inh 7.6, PLC-beta3 inh 10.8*, PLCgamma1 ctr 6.3 and PLCbeta3 conf 4.1.
